Out of some 39,000 compounds screened, about 3,300 (8.5%) were called active. The entries come from a sample that favours actives as a whole.

This experiment deals with HepG2. The experiment is described as follows: cytotoxicity call (relative viability < 0.9). Particulars: 10 µM.
On to `C[C@H]1CN([C@@H](C)CO)C(=O)c2cc(NC(=O)Nc3ccc(C(F)(F)F)cc3)ccc2O[C@@H]1CN(C)Cc1ccc(Cl)c(Cl)c1`, for which the cytotoxicity call was “inactive”.

As to `COc1cccc(S(=O)(=O)Nc2ccc3c(c2)[C@@H]2C[C@@H](CC(=O)NCC(F)(F)F)O[C@@H](CO)[C@@H]2O3)c1`, the cytotoxicity call is “inactive”.

Take `Cc1noc(C)c1S(=O)(=O)Nc1ccc2c(c1)CC(=O)N([C@@H](C)CO)C[C@H](C)[C@@H](CN(C)S(=O)(=O)c1ccc(Cl)cc1)O2`: the cytotoxicity call was “inactive”.

For `CC(C)/C=C1\CC/C(=C\c2ccc(C(F)(F)F)cc2)C1=O`, the cytotoxicity call is “active”.

As for `c1ccc(-c2nn(-c3ccccc3)c3c2cnc2ccccc23)cc1`, the cytotoxicity call was “active”.

Turning to `COc1ccc(NC(=O)N(C)C[C@H]2OCCCC[C@@H](C)Oc3ccc(NS(=O)(=O)c4cccs4)cc3C(=O)N([C@H](C)CO)C[C@H]2C)cc1`, the cytotoxicity call was “inactive”.

For the compound `COCCNC(=O)C[C@H]1CC[C@@H](NS(=O)(=O)c2ccc(C)cc2)[C@H](CO)O1`, the cytotoxicity call was “inactive”.

On to `Cc1noc(C)c1NC(=O)Nc1ccc2c(c1)C(=O)N([C@H](C)CO)C[C@H](C)[C@H](CN(C)C(=O)C1CCCCC1)OCCCC[C@@H](C)O2`, for which the cytotoxicity call is “inactive”.

Regarding `COC(=O)[C@H](Cc1ccccc1)NC(=O)[C@@H](N)CC(=O)O`, the cytotoxicity call was “inactive”.

Consider `C[C@@H]1CCCCO[C@H](CN(C)S(=O)(=O)c2cccs2)[C@H](C)CN([C@H](C)CO)C(=O)c2cc(NC(=O)C3CCCCC3)ccc2O1`, for which the cytotoxicity call is “inactive”.

As for `C/C=C/c1ccc2c(c1)O[C@H](CN(C)C(=O)c1ccc3c(c1)OCO3)[C@H](C)CN([C@@H](C)CO)S2(=O)=O`, the cytotoxicity call is “inactive”.

Turning to `COc1ccc(NC(=O)N(C)C[C@H]2OCCCC[C@@H](C)Oc3ccc(NC(=O)C4CCCCC4)cc3C(=O)N([C@H](C)CO)C[C@@H]2C)cc1`, the cytotoxicity call was “inactive”.

`C[C@@H]1CN([C@H](C)CO)C(=O)c2cc(NC(=O)CCCCCC(=O)Nc3ccccc3N)ccc2O[C@@H]1CN(C)Cc1ccc(C(F)(F)F)cc1`: the cytotoxicity call was “inactive”.

As for `C[C@H](CO)N1C[C@H](C)[C@H](CN(C)C)Oc2cc(C#CCN(C)C)ccc2S1(=O)=O`, the cytotoxicity call was “inactive”.

As for `O=C(C[C@@H]1CC[C@H](NS(=O)(=O)c2ccccc2)[C@H](CO)O1)NCc1ccncn1`, the cytotoxicity call is “inactive”.

Consider `O=C(C[C@H]1CC[C@@H]2[C@H](COC[C@@H](O)CN2CC2CCOCC2)O1)N1CCOCC1`, for which the cytotoxicity call is “inactive”.

For `C[C@H](CO)N1C[C@H](C)[C@@H](CN(C)C(=O)N[C@H](C)c2ccccc2)OCc2ccccc2-c2c(n(C)c3ccccc23)C1=O`, the cytotoxicity call was “inactive”.

Turning to `COc1ccc([Si](C)(C)[C@@H]2[C@@H](CCO)O[C@]3(C(=O)N(Cc4ccc(N(C=O)c5ccccc5)cc4)c4ccccc43)[C@H]2C)cc1`, the cytotoxicity call was “active”.

As to `COc1cccc(S(=O)(=O)N(C)C[C@H]2Oc3ncc(C#CCC(C)C)cc3C(=O)N([C@H](C)CO)C[C@@H]2C)c1`, the cytotoxicity call was “active”.

On to `O=C(C[C@@H]1C[C@H]2c3cc(NC(=O)C4CCOCC4)ccc3O[C@H]2[C@H](CO)O1)NCc1ccc(Cl)cc1`, for which the cytotoxicity call is “inactive”.

For the compound `COc1ccc(NC(=O)Nc2ccc3c(c2)C(=O)N([C@H](C)CO)C[C@@H](C)[C@H](CN(C)C(=O)Nc2ccc(C(F)(F)F)cc2)OCCCC[C@@H](C)O3)cc1`, the cytotoxicity call is “inactive”.

As for `C[C@H](CO)N1C[C@H](C)[C@@H](CN(C)S(=O)(=O)c2ccc3ccccc3c2)OCc2cnnn2CCCC1=O`, the cytotoxicity call is “inactive”.

Consider `C[C@@H]1CCCCO[C@H](CN(C)Cc2ccccc2)[C@@H](C)CN([C@H](C)CO)C(=O)c2cc(NC(=O)Nc3ccc(F)cc3)ccc2O1`, for which the cytotoxicity call is “inactive”.

For `C[C@@H]1CN([C@@H](C)CO)C(=O)CCCn2nncc2CO[C@H]1CN(C)S(=O)(=O)c1ccc(-c2ccccc2)cc1`, the cytotoxicity call is “inactive”.

Take `Cc1ccc(S(=O)(=O)Nc2ccc3c(c2)C(=O)N([C@H](C)CO)C[C@H](C)[C@H](CN(C)CC2CCCCC2)OCCCC[C@@H](C)O3)cc1`: the cytotoxicity call was “inactive”.

In the case of `N=C(N)N/N=C1\CCc2c(C(=N)N)cccc21`, the cytotoxicity call is “inactive”.

`C=CC[C@@H](CC(=O)N(CCO)Cc1ccccc1)C(=O)N[C@H](COC(=O)[C@@H](CC=C)Cc1ccc(F)cc1)Cc1c[nH]c2ccccc12`: the cytotoxicity call is “active”.

Take `O=C(CN1CCOCC1)NCC[C@H]1CC[C@H](NS(=O)(=O)c2ccc(Cl)cc2)[C@@H](CO)O1`: the cytotoxicity call is “inactive”.

As to `Cn1c(=O)c2c(ncn2CC(=O)N2CCN(c3ccccc3F)CC2)n(C)c1=O`, the cytotoxicity call was “inactive”.

Take `O=C(CCCCCC(=O)Nc1ccccc1O)N/N=C/C[P+](c1ccccc1)(c1ccccc1)c1ccccc1`: the cytotoxicity call was “inactive”.

For the compound `CC(C)(C)[S@@](=O)N1Cc2cc(C(=O)N3CCc4ccccc4C3)nc(-c3cccc(-c4cncnc4)c3)c2[C@H]1CCO`, the cytotoxicity call is “inactive”.

In the case of `C[C@@H]1CN([C@@H](C)CO)C(=O)Cc2cc(NC(=O)Nc3cccc4ccccc34)ccc2O[C@H]1CN(C)Cc1ccc(C(F)(F)F)cc1`, the cytotoxicity call is “inactive”.

For `Nc1nc(Cl)nc(Cl)n1`, the cytotoxicity call is “inactive”.

As to `COc1ccc2c(c1)OC1COc3cc(OC)c(OC)cc3C1C2=O` (stereo unspecified), the cytotoxicity call was “active”.

In the case of `COc1ccc(S(=O)(=O)Nc2cccc3c2O[C@@H](CN(C)C(=O)Nc2c(C)noc2C)[C@H](C)CN([C@H](C)CO)C3=O)cc1`, the cytotoxicity call was “inactive”.

As to `Oc1ccccc1CNc1ccc(C2CCCCC2)cc1`, the cytotoxicity call was “inactive”.

The record behind these values is the antibiotic and cytotoxicity screens of Wong et al. (2023).
